# Compound activity deposited in PubChem BioAssay by National Center for Advancing Translational Sciences (NCATS).
# IL1B secr inh: qHTS for Inhibitors of Inflammasome Signaling: IL-1-beta AlphaLISA Primary Screen; AID 743279, 2014; 360,000 compounds, 4.7% hits; THP-1 LPS/ATP IL-1B secretion, AlphaLISA, 16 h; stronger effect = lower value; activity change, % at 57.5 µM; in the data active = activity change below about -50%; inconclusive = mostly about -30% to -49%; also: % is scaled to controls: 0 for no effect and ±100 for the full control effect
#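 THP-1 cells pretreated 1 hr with compounds (up to 57.5 uM final), then stimulated with LPS (250 ng/mL final) plus ATP (1.25 mM final); secreted IL-1B measured by AlphaLISA after 16 hr, decreased signal indicating inhibition.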
# ASM inhibitor: Inhibitors of Secretory Acid Sphingomyelinase (S-ASM): qHTS; 340,000 compounds, 0.006% hits; placental ASM, HMU-PC fluorogenic substrate, 60 min; AID 504937, 2011; Sphingomyelin phosphodiesterase (Homo sapiens), P17405; Potency, µM (doses to about 57.5 µM), without a hit: top-dose activity change, negative = inhibition, most hits filed as inhibitors; also: potency is read from the fitted curve at half-maximal effect
# Target sequence (P17405 47-631 limits assumed): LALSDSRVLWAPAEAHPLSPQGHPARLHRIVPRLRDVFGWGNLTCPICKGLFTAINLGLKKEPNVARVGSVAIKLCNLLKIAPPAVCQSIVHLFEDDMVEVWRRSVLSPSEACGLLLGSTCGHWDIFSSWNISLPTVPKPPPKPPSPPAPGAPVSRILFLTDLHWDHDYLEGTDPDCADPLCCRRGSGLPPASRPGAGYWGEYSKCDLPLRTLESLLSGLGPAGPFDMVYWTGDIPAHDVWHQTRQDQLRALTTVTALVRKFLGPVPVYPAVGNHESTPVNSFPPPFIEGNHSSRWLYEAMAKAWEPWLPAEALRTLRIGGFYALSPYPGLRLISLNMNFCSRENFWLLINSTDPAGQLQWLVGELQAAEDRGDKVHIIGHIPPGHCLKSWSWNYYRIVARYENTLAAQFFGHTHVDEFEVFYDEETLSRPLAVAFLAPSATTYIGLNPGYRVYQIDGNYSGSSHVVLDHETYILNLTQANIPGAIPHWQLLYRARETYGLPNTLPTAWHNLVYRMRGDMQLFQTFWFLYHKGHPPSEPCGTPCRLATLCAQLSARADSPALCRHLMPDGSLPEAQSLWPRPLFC
#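 qHTS format. ASM enzyme prepared from human placenta hydrolyses the fluorogenic substrate HMU-PC0 (9 uM final) over 60 min at 37 °C after a 10 min compound preincubation.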
# TGFb inhibitor: qHTS for Inhibitors of TGF-b; HepG2 CAGA-GFP TGF-b/SMAD3 reporter, GFP fluorescence, 18 h; TGF-beta stimulated, 500 pg/mL final; 410,000 compounds, 1.2% hits; Potency, µM (top dose mostly 46.1 µM), inactives show at the top dose activity, negative = inhibition, most hits filed as inhibitors; AID 588855, 2011; also: potency is read from the fitted curve at half-maximal effect; % is scaled to controls: 0 for no effect and ±100 for the full control effect; nearly all actives have a fitted effect of over 65% in size
#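 Inhibition was scored as loss of TGF-beta-induced (500 pg/mL final, 18 hours, 37 degrees C) GFP in HEPG2 cells carrying a CAGA-GFP reporter, in DMEM with 1% FBS. Well GFP was summed per cell; Activity was normalised to unstimulated and stimulated DMSO wells, then concentration-response fitting.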
# DT40 TDP1 no CPT: qHTS for Inhibitors of human tyrosyl-DNA phosphodiesterase 1 (TDP1): qHTS in cells in absence of CPT. DT40 Tdp1-/- hTDP1 cells, no CPT, ATP luminescence, 48 h. Potency, µM (doses to about 46.2 µM), for the others: at the top dose activity change, negative = growth inhibition, hits mostly inhibitors. 420,000 compounds, 15% hits; also: potency is read from the fitted curve at half-maximal effect; % is scaled to controls: 0 for no effect and ±100 for the full control effect; nearly all actives have a fitted effect of over 55% in size
#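 Growth of hTDP1-complemented DT40 Tdp1-knockout cells is measured by ATP luminescence after at least 48 hr compound exposure at 37 °C, with DMSO substituting for the 20 nM CPT used in the parallel screen.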
# TDP1 cell CPT: qHTS for Inhibitors of human tyrosyl-DNA phosphodiesterase 1 (TDP1): qHTS in cells in presence of CPT; chicken DT40 Tdp1-/-;hTDP1 cells + 20 nM CPT, ATP luminescence, 48 h; Potency, µM (titrated, usually from 46.2 µM), without a hit: top-dose activity change, negative = growth inhibition, actives largely listed as inhibitors; 420,000 compounds, 12% hits; AID 686979, 2013; also: potency is read from the fitted curve at half-maximal effect; % is scaled to controls: 0 for no effect and ±100 for the full control effect; nearly all actives have a fitted effect of over 55% in size
#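 Cell growth measured by CellTiter-Glo luminescence after a minimum 48 h, 37 C compound exposure with 20 nM CPT in Tdp1-knockout DT40 cells stably expressing hTDP1, seeded 400/well; qHTS titration format.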
# HepG2 viability: qHTS for Inhibitors of TGF-b: Cytotox Counterscreen; HepG2 CAGA-GFP viability, ATP luminescence, 18 h; Potency, µM (top dose mostly 46.1 µM), for the others: top-dose activity change, negative = cytotoxicity, actives largely listed as cytotoxic; 410,000 compounds, 0.76% hits; AID 588856, 2011; also: potency is read from the fitted curve at half-maximal effect
#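 CellTiter-Glo luminescence gave cytotoxicity after 18 hours at 37 degrees C. The cells were HepG2 CAGA-GFP in 1% FBS DMEM, stimulated with 500 pg/mL TGF-beta after compound addition. %Activity was normalised to no-cell wells (complete cell-killing) and DMSO (no toxicity), and curves were fitted and classified.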
# Numbers without * were called inactive; i = inactive; ? = inconclusive; . = no result given. Sampled rows, rich in hits. Any-hit rate of the full collection: about 19%. Unless noted, calls follow the shape of the dose curve; as a rule, active = well fitted curve in the direction sought with a large enough effect; inconclusive = small, poorly fitted or top-dose-only effect, or another doubt; inactive = no such curve, though single readings can be large; an effect the other way counts as inactive or inconclusive.
SMILES,IL1B secr inh,ASM inhibitor,TGFb inhibitor,DT40 TDP1 no CPT,TDP1 cell CPT,HepG2 viability
CCOCN(C(=O)Cn1c(CC(C)C)nc2ccccc21)c1c(C)cccc1CC,.,.,0.0%,23.1µM*,?,-18.9%
C=CCn1c(=N)c(S(=O)(=O)c2ccc(C)c(C)c2)cc2c(=O)n3ccccc3nc21,-7.7,23.9%,-0.3%,?,?,1.9%
O=C1OCCN1c1c(-c2ccccc2)c(N2CCOCC2)nc2ccccc12,16.4,67.0%,-53.9%,14.6µM*,11.6µM*,-2.3%
CSc1ccccc1NC(=O)CN(C)C(=O)COc1cccc2cccnc12,14.4,-1.9%,?,3.26µM*,5.17µM*,11.2µM*
Nc1nc2n(n1)C(c1ccc(Cl)cc1)CC(c1ccc(F)cc1)N2 (stereo unspecified),?,-1.0%,?,?,?,-82.3%
O=C(NCc1cccnc1)c1ccc(NS(=O)(=O)c2cccc([N+](=O)[O-])c2)cc1,10.6,1.7%,3.3%,-8.2%,-12.9%,8.1%
CC(C)CN1C(=O)C(=Nc2cccnc2)c2ccccc21,79.0,-3.2%,-0.2%,4.61µM*,3.66µM*,-5.1%
O=C(c1cccc(S(=O)(=O)N2CCN(c3ccc(F)cc3)CC2)c1)N1CCCC(C(F)(F)F)C1 (stereo unspecified),-16.6,-1.0%,?,4.11µM*,3.26µM*,-17.2%
O=C(c1ccccc1)c1ccc(OCC(O)CNCc2ccc(F)cc2)cc1 (stereo unspecified),-72.0*,0.7%,?,-25.1%,-2.4%,-57.5%
Cc1ccc(CNS(=O)(=O)c2c(C)[nH]c(C)c2C(=O)N2CCCCC2)o1,-8.7,0.1%,17.6%,16.5%,10.4%,9.8%
COc1ccc(Cn2c(C(=O)O)c(CNCC(C)c3ccccc3)c3ccc(OC)cc32)cc1 (stereo unspecified),.,.,-37.8%,23.1µM*,?,-18.6%
COC(=O)c1ccccc1NC(=O)CCc1c(C)nc2c(c(C)nn2-c2ccccc2)c1C,.,.,-4.6%,-8.3%,2.4%,-13.1%
Cc1[nH]n(-c2ccccc2)c(=O)c1C(C[N+](=O)[O-])c1ccc(Br)cc1 (stereo unspecified),-15.0,-2.4%,-23.1%,9.2µM*,11.6µM*,-23.8%
O=C(NCCCc1nc2ccccc2n1CCOc1ccccc1)C1CCCCC1,.,.,-0.4%,-25.6%,-28.4%,-0.2%
COc1ccc(S(=O)(=O)N(C)CC(=O)NCc2ccccn2)cc1,-19.7,9.1%,4.5%,-5.5%,-8.3%,-22.2%
COc1ccc(N2C(=O)NC3CC2(C)Oc2ccc(Cl)cc23)cc1OC (stereo unspecified),5.7,1.0%,-2.6%,?,23.1µM*,8.7%
O=C1c2ccccc2C(=O)N1CCCc1nc2ccccc2c(=O)n1Cc1ccco1,-1.8,-5.9%,0.0%,16.4µM*,20.6µM*,10.2%
c1ccc2nc(-c3nc4ccccc4[nH]3)ccc2c1,14.9,-1.4%,9.6%,5.17µM*,?,-61.1%
COc1cccc(CNS(=O)(=O)c2c(C)[nH]c(C)c2C(=O)N2CCCC2)c1,9.9,-3.4%,3.7%,12.4%,-13.0%,-3.6%
COc1ccc(CCNC(=O)c2cc(Nc3cc(C)cc(C)c3)nc3ccccc23)cc1OC,.,.,?,8.2µM*,8.2µM*,-27.6%
O=C(Cc1ccc(Cl)cc1)NCCCNC(=O)c1cccnc1,0.6,-3.8%,15.9%,-12.3%,-23.4%,-3.7%
COc1cc2ccccc2cc1C(=O)N1CCN(c2nc3c(C)cc(C)cc3s2)CC1,.,.,?,18.4µM*,?,-20.5%
Cc1cccc2c1cnn2C(=O)Nc1ccccc1Cl,6.8,2.6%,-11.5%,?,?,-23.4%
CNC[C@H](O)[C@@H](O)[C@H](O)[C@H](O)CO,.,.,.,-10.3%,-0.5%,.
Cc1ccccc1COC(=O)c1cc([N+](=O)[O-])ccc1N1CCOCC1,15.5,-13.8%,0.0%,?,?,-13.4%
SMILES,IL1B secr inh,ASM inhibitor,TGFb inhibitor,DT40 TDP1 no CPT,TDP1 cell CPT,HepG2 viability
CCN1CCN(CCCN(Cc2ccco2)C(=S)Nc2ccc(Cl)cc2)CC1,-27.8,0.3%,0.0%,-14.3%,-6.0%,-17.6%
COc1cc(CCNC(=O)c2ccc3c(c2)c(C)c(C)n3Cc2cccc(C)c2)cc(OC)c1OC,.,.,-29.6%,5.17µM*,7.31µM*,-11.9%
CCCC1NC(=O)c2cccnc2-n2c1nc1ccc(Cl)cc1c2=O (stereo unspecified),-2.1,.,10.8%,-3.7%,8.9%,11.3%
Cc1cc(C)c(S(=O)(=O)N2CCN(C(=O)CN3C(=O)NC4(CCCC4)C3=O)CC2)c(C)c1,-0.9,-3.3%,4.2%,0.5%,-0.6%,3.6%
Cc1cccc(Cn2cnc3c(nnn3Cc3ccc(Cl)cc3)c2=O)c1,0.0,-8.7%,-9.5%,15.8µM*,?,-2.2%
CC(=O)c1ccc(N2CCN(Cc3cc(=O)n4c(-c5ccccc5)csc4n3)CC2)cc1,30.9,1.6%,?,20.6µM*,?,-7.5%
CCOc1ccc(NC(=O)CN(C)C(=O)c2cccnc2SC)cc1OCC,0.0,7.2%,9.2%,-10.7%,-17.3%,5.8%
Cc1cccc(C)c1NC(=O)C(=O)NCC1CCCN1S(=O)(=O)c1ccccc1 (stereo unspecified),20.3,7.1%,-0.4%,11.6µM*,?,-2.2%
Cc1cc(S(=O)(=O)N2CCCOC2CNC(=O)C(=O)NCCc2ccco2)ccc1F (stereo unspecified),i,2.0%,-26.6%,2.0%,2.9%,21.1%
CCOc1cccc(C(=O)Nc2ccc(S(=O)(=O)N(Cc3ccccc3)c3ccccc3)cc2)c1,.,.,-1.0%,2.31µM*,?,0.4%
CCCSc1nnc2c(n1)OC(c1ccc(Br)s1)Nc1ccccc1-2 (stereo unspecified),.,.,1.8%,-27.9%,-8.3%,-0.8%
CC(=O)Nc1nonc1-c1nc2ccccc2n1Cc1ccccc1Br,.,.,45.4%,14.6µM*,16.4µM*,-15.6%
COc1cccc(CN(C)C(=O)c2cccc(S(=O)(=O)Nc3cccc(C)c3)c2)c1OC,-11.6,.,-4.2%,16.4µM*,23.1µM*,-9.7%
COc1ccc(NC(=O)c2cc(C)nc3ccccc23)c(OC)c1,31.5,-1.9%,-0.4%,-8.1%,12.7%,4.3%
N=c1sc2ccccc2n1-c1ccccc1,9.8,33.1%,?,25.9µM*,?,-28.4%
